The results in this text go back to PubChem BioAssay (Tox21).

Molecules are shown by their SMILES. Values joined by “and” are separate entries in the source; they are usually repeats but may differ in a detail not shown here. Equal entries are not always repeated. Values without a mark were called inactive. Results filed as inconclusive are left out. Active and inactive are the calls of the source. Unless noted, the call rests on the fitted dose curve.

A short description of assay [1]: qHTS assay to identify small molecule antagonists of the sonic hedgehog signaling (Shh) pathway (AID 1259369). Further: nearly all actives have a fitted effect of over 45% in size. Further: potency means the concentration at half of the fitted maximal effect. Summed up:
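NIH/3T3-derived Gli1-Luc reporter cells plated 4 h, dosed with compound, then stimulated with conditioned medium for 24 h at 37 C. Firefly luciferase luminescence read after 30 min with detection reagent at room temperature.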
In general terms: qHTS replaces the single test concentration by a dilution series.

Assay [2] is described as follows: qHTS assay to identify small molecule agonists of the androgen receptor (AR) signaling pathway in the presence of an antagonist - cell viability counter screen (AID 1259379; active means well fitted curve in the direction sought with a large enough effect in the repeat runs; an effect the other way counts as inactive or inconclusive; further: nearly all actives have a fitted effect of over 25% in size; further: potency means the concentration at half of the fitted maximal effect). Summed up: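 MDA-kb2 cells (MMTV-luciferase, AR/GR), 3,000/well, 5 h attachment, then 3.0 µM nilutamide (final) and compounds at 15 concentrations. Viability by CellTiter-Fluor fluorescence after 16 h at 37 °C, 0% CO2, in the reporter wells.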

Assay [3] in a line: qHTS assay to identify small molecule agonists of the estrogen receptor beta (ER-beta) signaling pathway - cell viability counter screen (AID 1259380; active means well fitted curve in the direction sought with a large enough effect in the repeat runs; an effect the other way counts as inactive or inconclusive; further: nearly all actives have a fitted effect of over 30% in size; further: potency means the concentration at half of the fitted maximal effect). In outline: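 ER-beta-UAS-bla HEK293T cells in medium with 2% charcoal-stripped FBS, pre-incubated 6 hr, then treated 16 hr at 37C. Cytotoxicity read in the same wells by CellTiter-Glo luminescence after 30 min at room temperature.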

The nature of assay [4]: qHTS assay to identify small molecule antagonists of the estrogen receptor beta (ER-beta) signaling pathway - cell viability counter screen (AID 1259382; active means well fitted curve in the direction sought with a large enough effect in the repeat runs; an effect the other way counts as inactive or inconclusive; further: nearly all actives have a fitted effect of over 55% in size; further: potency means the concentration at half of the fitted maximal effect). In outline:
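ER-beta-UAS-bla HEK293T cells in 2% charcoal-stripped FBS medium, treated with compound plus 1 nM 17-beta-estradiol for 16 h at 37C. Viability read by CellTiter-Glo luminescence after 30 min at room temperature in the same wells.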

Assay [5] is described as follows: qHTS assay to identify small molecule agonists or antagonists of the thyroid stimulating hormone receptor (TSHR) signaling pathway - wild type cell line counter screen (AID 1259384). In outline: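 Counter screen in untransfected Hek293: compounds (15-point titration, triplicate) plus phosphodiesterase inhibitor Ro20-1724 added after 18 h plating; 30 min RT. Intracellular cAMP via competitive d2/cryptate immunoassay, 1 h incubation.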

In assay [6] the target is Thyrotropin receptor (Homo sapiens) (UniProt P16473). Kind of assay: qHTS assay to identify small molecule antagonists of the thyroid stimulating hormone receptor (TSHR) signaling pathway (AID 1259385). Further: nearly all actives have a fitted effect of over 20% in size. Summed up:
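Antagonist mode: compound-treated TSHR-expressing HEK293 cells were stimulated with 1.5 ng/mL TSH (final) in presence of Ro20-1724 for 30 min at RT. HTRF cAMP detection after 1 h; each compound tested at 15 concentrations, triplicate.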

Assay [7] is described as follows: qHTS assay to identify small molecule agonists of the estrogen receptor alpha (ER-alpha) signaling pathway in the presence of an antagonist - cell viability counter screen (AID 1259386; active means well fitted curve in the direction sought with a large enough effect in the repeat runs; an effect the other way counts as inactive or inconclusive;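 further: cells exposed to compounds for 22 h at 37 °C before the viability read; nearly all actives have a fitted effect of over 30% in size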; further: potency means the concentration at half of the fitted maximal effect). Summed up: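 Cell viability in VM7Luc4E2 cells (endogenous full-length ER-alpha) measured by CellTiter-Fluor fluorescence in the same wells as the luciferase screen. Cells pre-cultured 5 days in charcoal-stripped serum, then treated 22 h with compounds at 15 concentrations plus 10.0nM ICI-182,780.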

In assay [8] the target is Progesterone receptor (Homo sapiens) (UniProt P06401). In words: qHTS assay to identify small molecule agonists of the progesterone receptor (PR) signaling pathway (AID 1346784). Further: nearly all actives have a fitted effect of over 30% in size. In outline: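 PR-UAS-bla HEK 293T cells carrying a UAS-driven beta-lactamase reporter were seeded in medium with 2% charcoal-stripped FBS, preincubated 6 hr at 37C, then exposed to compounds in DMSO for 16 hr; agonism was read by LiveBLAzer B/G FRET fluorescence.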
Sequence of Progesterone receptor (Homo sapiens) (P06401 whole entry, looked up): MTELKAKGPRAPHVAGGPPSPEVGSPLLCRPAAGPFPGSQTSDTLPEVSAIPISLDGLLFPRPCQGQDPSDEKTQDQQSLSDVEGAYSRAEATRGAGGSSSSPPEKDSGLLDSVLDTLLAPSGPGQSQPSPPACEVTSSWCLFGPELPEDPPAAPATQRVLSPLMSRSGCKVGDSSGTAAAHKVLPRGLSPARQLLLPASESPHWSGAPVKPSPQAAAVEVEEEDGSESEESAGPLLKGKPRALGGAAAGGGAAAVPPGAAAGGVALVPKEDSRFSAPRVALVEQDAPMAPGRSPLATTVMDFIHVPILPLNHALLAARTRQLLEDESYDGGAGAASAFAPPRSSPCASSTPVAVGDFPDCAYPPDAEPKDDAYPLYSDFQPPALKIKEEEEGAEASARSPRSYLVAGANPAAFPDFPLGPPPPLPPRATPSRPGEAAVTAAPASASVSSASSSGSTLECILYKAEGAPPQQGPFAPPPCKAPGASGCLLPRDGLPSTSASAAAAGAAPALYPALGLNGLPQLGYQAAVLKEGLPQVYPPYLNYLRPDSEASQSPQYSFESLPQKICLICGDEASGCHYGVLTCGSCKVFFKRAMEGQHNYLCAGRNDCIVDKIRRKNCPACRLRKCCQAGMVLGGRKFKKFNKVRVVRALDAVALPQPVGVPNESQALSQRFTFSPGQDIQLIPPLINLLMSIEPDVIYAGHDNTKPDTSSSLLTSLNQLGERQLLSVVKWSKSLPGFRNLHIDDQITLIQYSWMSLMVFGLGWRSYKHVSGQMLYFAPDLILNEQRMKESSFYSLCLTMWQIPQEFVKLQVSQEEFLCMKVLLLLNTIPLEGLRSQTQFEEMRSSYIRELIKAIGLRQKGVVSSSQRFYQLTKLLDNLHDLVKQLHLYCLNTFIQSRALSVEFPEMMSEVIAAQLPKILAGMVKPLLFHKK

Assay [9] has the same target. Kind of assay: qHTS assay to identify small molecule antagonists of the progesterone receptor (PR) signaling pathway (AID 1346795; active means well fitted inhibition curve with a large enough effect in the signal ratio in the repeat runs, not every such curve was filed as active; the % refers to the signal ratio). Summed up:
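PR-UAS-bla HEK293T cells carrying a UAS-driven beta-lactamase reporter were plated in medium with 2% charcoal-stripped FBS and rested 6 hr at 37C. Compounds were added with 1 nM R5020 (final) for 16 hr, then FRET substrate loaded 2 hr at room temperature.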

The nature of assay [10]: qHTS assay to identify small molecule antagonists of the progesterone receptor (PR) signaling pathway - cell viability counter screen (AID 1346798; active means well fitted curve in the direction sought with a large enough effect in the repeat runs; an effect the other way counts as inactive or inconclusive; further: nearly all actives have a fitted effect of over 50% in size; further: potency means the concentration at half of the fitted maximal effect). Summed up: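 PR-UAS-bla HEK293T cells in medium with 2% charcoal-stripped FBS were treated with compounds plus R5020 for 16 hr at 37C. Cell viability was then read by CellTiter-Glo luminescence after 30 min at room temperature in the same wells.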

Assay [11] in a line: qHTS assay to identify small molecule agonists of the progesterone receptor (PR) signaling pathway - cell viability counter screen (AID 1346799). Further: nearly all actives have a fitted effect of over 45% in size. Further: potency means the concentration at half of the fitted maximal effect. Summed up:
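PR-UAS-bla HEK293T cells, 3,000 per well in medium with 2% charcoal-stripped FBS, were preincubated 6 hr at 37C, then exposed to compounds for 16 hr; viability was read as CellTiter-Glo luminescence after 30 min at room temperature.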

The nature of assay [12]: qHTS assay to identify small molecule antagonists of the TGF-beta/Smad signaling pathway - cell viability counter screen (AID 1346824; active means well fitted curve in the direction sought with a large enough effect in the repeat runs; an effect the other way counts as inactive or inconclusive; further: nearly all actives have a fitted effect of over 50% in size; further: potency means the concentration at half of the fitted maximal effect). Summed up: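 Cytotoxicity counter-screen run in the same wells as the beta-lactamase Smad reporter read: CellTiter-Glo luminescence after 30 min at room temperature. HEK 293T SBE-bla cells had 5 hr compound exposure at 37 C with TGF-beta1 (0.25 ng/mL stock).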

A short description of assay [13]: qHTS assay to identify small molecule agonists of the TGF-beta/Smad signaling pathway - cell viability counter screen (AID 1346829; active means well fitted curve in the direction sought with a large enough effect in the repeat runs; an effect the other way counts as inactive or inconclusive; further: nearly all actives have a fitted effect of over 45% in size; further: potency means the concentration at half of the fitted maximal effect). In outline: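 Cytotoxicity counter screen: CellTiter-Glo luminescence (30 min, room temperature) measured in the SBE-bla HEK 293T reporter wells after 5 hr compound treatment at 37 C and the 2 hr substrate step.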
A short description of assay [14]: qHTS assay to identify small molecule agonists of the TGF-beta/Smad signaling pathway (AID 1346859; active means well fitted activation curve with a large enough effect in the signal ratio in the repeat runs, not every such curve was filed as active; the % refers to the signal ratio; further: series mostly up to about 77 µM). Summed up:
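HEK 293T cells stably carrying a beta-lactamase reporter driven by the Smad binding element were seeded overnight, exposed to DMSO-dissolved compounds for 5 hr at 37 C, 5% CO2, then loaded with FRET substrate for 2 hr at room temperature.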

The target in assay [15] is Thyrotropin-releasing hormone receptor (Homo sapiens) (UniProt P34981). Kind of assay: qHTS assay to identify small molecule agonists of the thyrotropin-releasing hormone receptor (TRHR) signaling pathway (AID 1346891). Further: series mostly up to about 58 µM. Summed up: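 TRHR-expressing HEK293 cells were plated 18 h at 37 °C/5% CO2, loaded with calcium dye 2 h at 37 °C, then given compound in DMSO; fluorescence was read kinetically for 3 min at 1 s intervals.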
Sequence of Thyrotropin-releasing hormone receptor (Homo sapiens) (P34981 whole entry, looked up): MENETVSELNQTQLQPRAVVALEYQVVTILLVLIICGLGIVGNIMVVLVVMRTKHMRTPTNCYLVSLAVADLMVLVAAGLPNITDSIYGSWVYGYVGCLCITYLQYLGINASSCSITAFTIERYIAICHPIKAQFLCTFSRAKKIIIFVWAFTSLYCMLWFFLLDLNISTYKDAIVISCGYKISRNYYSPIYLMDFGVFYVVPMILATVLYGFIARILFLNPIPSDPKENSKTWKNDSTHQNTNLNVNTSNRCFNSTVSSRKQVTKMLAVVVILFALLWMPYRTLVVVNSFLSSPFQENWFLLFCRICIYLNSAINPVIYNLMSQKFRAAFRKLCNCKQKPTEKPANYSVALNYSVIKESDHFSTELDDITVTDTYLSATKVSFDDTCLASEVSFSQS

Assay [16] addresses Estrogen receptor beta (Homo sapiens) (UniProt Q92731). In words: qHTS assay to identify small molecule antagonists of the estrogen receptor beta (ER-beta) signaling pathway (AID 1259378; active means well fitted inhibition curve with a large enough effect in the signal ratio in the repeat runs, not every such curve was filed as active; the % refers to the signal ratio). Summed up:
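Antagonist mode: compounds added to beta-lactamase reporter HEK293T ER-beta-UAS cells stimulated with E2 (1nM final), 16 hr at 37C. LiveBLAzer B/G FRET substrate, 2 hours room temperature, fluorescence read-out.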

The target in assay [17] is Androgen receptor (Homo sapiens) (UniProt P10275). In words: qHTS assay to identify small molecule agonists of the androgen receptor (AR) signaling pathway in the presence of an antagonist (AID 1259381). Further: nearly all actives have a fitted effect of over 15% in size. Summed up:
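MDA-kb2 cells carrying MMTV-luciferase (AR/GR responsive), 3,000 cells/well, co-treated with 3.0 uM nilutamide final. Compounds at 15 concentrations, 16 hr at 37C without CO2. Luciferase luminescence read after 30 min with ONE-Glo.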

In assay [18] the target is Estrogen receptor (Homo sapiens) (UniProt P03372). In words: qHTS assay to identify small molecule agonists of the estrogen receptor alpha (ER-alpha) signaling pathway in the presence of an antagonist (AID 1259383). Further: top concentration of the series differs between compounds; nearly all actives have a fitted effect of over 15% in size. In outline:
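VM7Luc4E2 cells express endogenous full-length ER-alpha with an ERE-luciferase reporter and were hormone-deprived for 5 days. Compounds at 15 concentrations were added with 10.0nM ICI-182,780 for 22hr at 37C. Luminescence was read with ONE-Glo.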

Assay [19] addresses Thyrotropin-releasing hormone receptor (Homo sapiens) (UniProt P34981). Kind of assay: qHTS assay to identify small molecule antagonists of the thyrotropin-releasing hormone receptor (TRHR) signaling pathway (AID 1346877; active means well fitted inhibition curve with a large enough effect in the repeat runs, not every such curve was filed as active; further: series mostly up to about 51 µM). In outline: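 TRHR-expressing HEK293 cells loaded with calcium dye for 2 h at 37 C; compounds pre-incubated 5 min at room temperature before TRH challenge at 1 nM final. Intracellular calcium fluorescence read kinetically for 3 min; 15 concentrations in triplicate.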

Sequence of Thyrotropin receptor (Homo sapiens) (P16473 whole entry, looked up): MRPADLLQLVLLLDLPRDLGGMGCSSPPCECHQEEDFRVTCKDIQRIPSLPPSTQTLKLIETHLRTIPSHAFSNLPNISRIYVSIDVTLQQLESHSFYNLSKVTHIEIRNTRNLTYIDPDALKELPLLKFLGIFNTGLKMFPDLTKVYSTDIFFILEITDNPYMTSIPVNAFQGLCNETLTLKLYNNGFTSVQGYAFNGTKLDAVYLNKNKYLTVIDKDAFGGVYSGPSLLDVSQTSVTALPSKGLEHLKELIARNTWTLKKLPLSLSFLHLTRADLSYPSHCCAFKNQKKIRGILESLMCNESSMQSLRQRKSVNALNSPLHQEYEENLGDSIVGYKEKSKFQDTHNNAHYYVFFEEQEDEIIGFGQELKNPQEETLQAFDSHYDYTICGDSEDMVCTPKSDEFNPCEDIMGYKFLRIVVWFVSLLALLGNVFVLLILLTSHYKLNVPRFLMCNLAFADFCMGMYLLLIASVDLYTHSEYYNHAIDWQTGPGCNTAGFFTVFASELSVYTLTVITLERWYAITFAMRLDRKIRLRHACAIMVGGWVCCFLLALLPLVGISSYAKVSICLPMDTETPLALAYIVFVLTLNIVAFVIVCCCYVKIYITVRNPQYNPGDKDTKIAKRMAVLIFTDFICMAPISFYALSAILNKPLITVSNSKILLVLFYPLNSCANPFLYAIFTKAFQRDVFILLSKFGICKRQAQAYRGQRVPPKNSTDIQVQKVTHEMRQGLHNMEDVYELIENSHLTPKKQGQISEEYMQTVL
Sequence of Estrogen receptor beta (Homo sapiens) (Q92731 whole entry, looked up): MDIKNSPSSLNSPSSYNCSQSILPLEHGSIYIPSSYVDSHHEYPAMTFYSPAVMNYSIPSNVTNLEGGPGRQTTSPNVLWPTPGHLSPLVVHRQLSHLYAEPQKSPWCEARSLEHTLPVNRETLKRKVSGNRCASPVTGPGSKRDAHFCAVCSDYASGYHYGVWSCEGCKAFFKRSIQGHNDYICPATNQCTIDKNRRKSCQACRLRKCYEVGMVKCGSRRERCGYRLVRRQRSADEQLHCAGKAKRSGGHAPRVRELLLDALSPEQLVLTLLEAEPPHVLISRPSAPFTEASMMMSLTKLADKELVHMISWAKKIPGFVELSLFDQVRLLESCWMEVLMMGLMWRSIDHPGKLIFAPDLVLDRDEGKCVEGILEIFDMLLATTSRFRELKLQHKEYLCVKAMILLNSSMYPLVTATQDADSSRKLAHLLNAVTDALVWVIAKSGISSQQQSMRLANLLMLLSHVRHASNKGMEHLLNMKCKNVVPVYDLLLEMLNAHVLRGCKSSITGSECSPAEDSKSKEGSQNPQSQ
Sequence of Androgen receptor (Homo sapiens) (P10275 whole entry, looked up): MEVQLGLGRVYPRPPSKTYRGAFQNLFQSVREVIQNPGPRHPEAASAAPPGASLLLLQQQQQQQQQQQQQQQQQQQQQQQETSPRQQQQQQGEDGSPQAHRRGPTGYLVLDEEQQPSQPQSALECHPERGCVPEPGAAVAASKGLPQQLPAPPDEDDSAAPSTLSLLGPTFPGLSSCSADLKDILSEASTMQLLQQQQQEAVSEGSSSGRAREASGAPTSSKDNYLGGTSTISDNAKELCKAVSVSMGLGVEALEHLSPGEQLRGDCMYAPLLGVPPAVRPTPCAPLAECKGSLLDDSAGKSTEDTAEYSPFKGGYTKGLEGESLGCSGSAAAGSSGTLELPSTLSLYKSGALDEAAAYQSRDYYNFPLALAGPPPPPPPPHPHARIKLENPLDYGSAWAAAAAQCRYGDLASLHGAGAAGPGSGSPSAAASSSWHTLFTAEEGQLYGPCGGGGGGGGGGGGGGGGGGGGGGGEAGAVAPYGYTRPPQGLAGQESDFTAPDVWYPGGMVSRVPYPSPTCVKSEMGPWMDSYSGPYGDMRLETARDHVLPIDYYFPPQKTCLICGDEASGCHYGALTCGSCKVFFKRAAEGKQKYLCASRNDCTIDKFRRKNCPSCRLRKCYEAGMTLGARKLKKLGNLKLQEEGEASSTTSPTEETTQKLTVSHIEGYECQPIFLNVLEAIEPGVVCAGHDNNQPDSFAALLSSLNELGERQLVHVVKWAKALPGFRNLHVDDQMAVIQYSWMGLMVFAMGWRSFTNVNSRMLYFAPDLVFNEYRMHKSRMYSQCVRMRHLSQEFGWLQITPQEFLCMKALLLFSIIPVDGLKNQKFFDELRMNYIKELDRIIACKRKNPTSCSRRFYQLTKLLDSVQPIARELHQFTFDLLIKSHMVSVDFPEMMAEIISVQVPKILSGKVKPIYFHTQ
Sequence of Estrogen receptor (Homo sapiens) (P03372 whole entry, looked up): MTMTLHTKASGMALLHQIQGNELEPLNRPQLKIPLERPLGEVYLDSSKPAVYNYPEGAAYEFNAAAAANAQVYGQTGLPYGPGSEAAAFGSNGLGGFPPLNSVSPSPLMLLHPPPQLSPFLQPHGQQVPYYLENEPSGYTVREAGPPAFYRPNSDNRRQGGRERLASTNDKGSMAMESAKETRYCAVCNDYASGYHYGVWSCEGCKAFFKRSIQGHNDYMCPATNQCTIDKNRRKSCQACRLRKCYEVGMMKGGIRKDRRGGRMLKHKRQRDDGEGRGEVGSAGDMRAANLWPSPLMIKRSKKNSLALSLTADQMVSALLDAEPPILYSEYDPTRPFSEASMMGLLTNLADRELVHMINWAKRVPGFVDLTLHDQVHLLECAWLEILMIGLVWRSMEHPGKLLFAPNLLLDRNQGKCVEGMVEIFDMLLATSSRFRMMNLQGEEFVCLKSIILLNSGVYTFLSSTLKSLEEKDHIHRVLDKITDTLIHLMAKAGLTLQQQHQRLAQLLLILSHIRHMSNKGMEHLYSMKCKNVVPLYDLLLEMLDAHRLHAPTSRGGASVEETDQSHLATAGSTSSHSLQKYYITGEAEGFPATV

Take `COc1cc(C(C)(C)C)c(O)c(C(C)(C)C)c1`: the Potency result in assay [1], in assay [2], in assay [3], in assay [4], in assay [5] and in assay [6] was “inactive” each time. In addition, the Potency entry in [7], in [9], in assay [10], in [11], in assay [12] and in assay [13] was “inactive” each time. The Potency entry in assay [15] is “inactive”. In addition, the outcome in assay [8] and in assay [14] was inactive.
Take `COc1ccc(C(C)=O)cc1`: the Potency entry in assay [1], in assay [16], in assay [2], in assay [17], in assay [4] and in [18] was “inactive” each time. Besides, the Potency result in assay [7], in assay [9], in assay [10], in assay [11], in assay [12] and in assay [13] was “inactive” each time. Also, the Potency result in assay [15] was “inactive”. Also, the molecule was called inactive in assay [8], in assay [14] and in assay [19].
For the molecule `CCCCCCCCCC(=O)OCC`, the Potency entry in assay [1], in assay [16], in assay [3], in assay [18], in assay [5] and in [6] was “inactive” each time. The Potency result in [7], in assay [9], in assay [10], in assay [11], in [12] and in [13] was “inactive” in each case. In addition, the molecule was called inactive in assay [8] and in assay [14].
On to `C=C(C)C(=O)OCCOc1ccccc1`, for which the Potency in assay [1] is 43.3 µM (active). Also, the Potency result in assay [16], in assay [2], in [17], in assay [4], in [18] and in assay [5] was “inactive” each time. Besides, the Potency result in assay [6], in [7], in assay [9], in assay [11], in assay [12] and in [13] was “inactive” in each case. Further, in assay [15], the Potency entry is “inactive”. For the same molecule, the outcome in [8], in [14] and in assay [19] was inactive.
`N#Cc1c(F)cccc1F`: the Potency result in [1], in [2], in assay [3], in assay [4], in [5] and in assay [6] was “inactive” each time. Further, the Potency result in assay [7], in assay [10], in [11], in assay [12], in assay [13] and in assay [15] was “inactive” in each case. In addition, the call in assay [8] and in [14] was inactive.
Consider `Cn1sccc1=O`, for which the Potency in assay [1] was 12.2 µM (active) and 3.06 µM (active). In addition, the Potency result in assay [2], in assay [3], in assay [4], in assay [18], in assay [5] and in assay [6] was “inactive” in each case. For the same molecule, the Potency result in assay [7], in assay [9], in [10], in [12], in assay [13] and in assay [15] was “inactive” in each case. The molecule was classed as inactive in [8], in [14] and in assay [19].
For `Nc1nc(N)c2nc(CNc3ccc(C(=O)N[C@@H](CCC(=O)O)C(=O)O)cc3)cnc2n1`, the Potency result in assay [1], in assay [16], in assay [2], in assay [3], in assay [4] and in [18] was “inactive” in each case. The Potency result in assay [5], in assay [6], in [7], in [10], in [11] and in [15] was “inactive” throughout. Further, the molecule was called inactive in assay [8] and in [19].
Regarding `NC(N)=NN=C(/C=C/c1ccc([N+](=O)[O-])o1)/C=C/c1ccc([N+](=O)[O-])o1`, the Potency was 2.98 µM (active) in [1]; 8.41 µM (active) in assay [2]; 10.6 µM (active) in assay [3]; 23.7 µM (active) in assay [4]; 9.44 µM (active) in assay [7]; 23.7 µM (active) in assay [10]. For the same molecule, the Potency in [11] was 23.7 µM (active); in [12], 23.9 µM (active); in assay [13], 21.3 µM (active). For the same molecule, the Potency entry in assay [17], in assay [18], in assay [5] and in assay [15] was “inactive” in each case. In addition, the call in [14] and in [19] was inactive.
